Inconclusive results are not listed. The source made the active and inactive calls. Calls follow the shape of the dose curve; as a rule, active = well fitted curve in the direction sought with a large enough effect; inconclusive = small, poorly fitted or top-dose-only effect, or another doubt; inactive = no such curve, though single readings can be large or run the other way.
These molecules were tested against Ferritin light chain (Equus caballus) (UniProt P02791) (assay: qHTS Validation Assay for Identification of Novel General Anesthetics (AID 2323)). Details: horse apoferritin, anesthetic-site fluorescent probe displacement; series mostly up to 76.9 µM; activity change, negative = inhibition: at the top concentration.
Ferritin light chain (Equus caballus), sequence (P02791 2-175 limits assumed): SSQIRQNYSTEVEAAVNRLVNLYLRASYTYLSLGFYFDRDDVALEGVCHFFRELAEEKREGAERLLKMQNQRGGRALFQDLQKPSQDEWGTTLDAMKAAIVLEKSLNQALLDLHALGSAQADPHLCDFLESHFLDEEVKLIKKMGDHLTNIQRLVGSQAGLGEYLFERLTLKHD
Source text: Source: NIH Chemical Genomics Center [NCGC]
Assay Submitter: Roderic Eckenhoff, University of Pennsylvania
Screening Center PI: Christopher P. Austin, NIH
Probe Development: NIH Chemical Genomics Center [NCGC]
Anesthetic development has remained a largely empirical process. There are growing concerns about the cognitive effects of known general anesthetics and acceleration of the onset of neurodegenerative disease. The compounds' toxicity and multiple specific binding targets in the mammalian brain [4] has made them less attractive as drug leads. In this assay, a GABAergic mimetic model system, apoferritin and a profluorescent 1-aminoanthracene ligand (1-AMA), was used to construct a competitive binding assay for identification of novel general anesthetics. The assay was validated for 1-AMA using other known anesthetics, such as isoflurane (CID:3763) and propofol (CID: 4943), [6].
[1] S.L. Bianchi, T. Tran, C. Liu, S. Lin, Y. Li, J.M. Keller, R.G. Eckenhoff, and M.F. Eckenhoff, Brain and behavior changes in 12-month-old Tg2576 and nontransgenic mice exposed to anesthetics. Neurobiol Aging 29 (2008) 1002-10.
[2] Z. Xie, Y. Dong, U. Maeda, R.D. Moir, W. Xia, D.J. Culley, G. Crosby, and R.E. Tanzi, The inhalation anesthetic isoflurane induces a vicious cycle of apoptosis and amyloid beta-protein accumulation. J Neurosci 27 (2007) 1247-54.
[3] P. Honegger, and J.M. Matthieu, Selective toxicity of the general anesthetic propofol for GABAergic neurons in rat brain cell cultures. J Neurosci Res 45 (1996) 631-6.
[4] M.F. Eckenhoff, K. Chan, and R.G. Eckenhoff, Multiple specific binding targets for inhaled anesthetics in the mammalian brain. J Pharmacol Exp Ther 300 (2002) 172-9.
[5] C.A. Butts, J. Xi, G. Brannigan, A.A. Saad, S.P. Venkatachalan, R.A. Pearce, M.L. Klein, R.G. Eckenhoff, and I.J. Dmochowski, Identification of a fluorescent general anesthetic, 1-aminoanthracene. Proc Natl Acad Sci U S A 106 (2009) 6501-6.
[6] W.A. Lea, J. Xi, A. Jadhav, L. Lu, C.P. Austin, A. Simeonov, and R.G. Eckenhoff, A high-throughput approach for identification of novel general anesthetics. PLoS One 4 (2009) e7150.
Three uL of reagents (free 1-AMA (50% saturated solution of 1-aminoanthracene
in PBS) in columns 3, 4 as negative control and 1-AMA/apoferritin mixture (10 uM horse-spleen apoferritin in 50% saturated 1-aminoanthracene in PBS) in columns 1, 2, 5-48) was dispensed into 1536-well Greiner black assay plates. Compounds (23 nL) were transferred via Kalypsys pintool equipped with 1,536-pin array (10 nL slotted pins, V&P Scientific, San Diego, CA). Titration of the positive control, propofol, were delivered via pin transfer from separate control plates to the 2nd column of each assay plate. The starting concentration of the control, dissolved in DMSO, was at 160 mM, followed by two-fold dilution points in duplicate, for a total of 16 concentrations. The plates were incubated for 10 min at room temperature, and then read on an EnVision HTS multilabel reader (Perkin-Elmer, Waltham, MA) (end point read, 3 min/plate) using Fura2 BFP excitation filter (380 nm, bandwidth 10 nm) and fluorescein emission filter (535 nm, bandwidth 25 nm) set. A LANCE/DELFIA dichroic mirror with a cutoff wavelength at 400 nm was used to maximize signal accuracy and strength. Vehicle-only plates, with DMSO being pin-transferred to the entire column 5-48 compound area, were inserted uniformly at the beginning and the end of each library in order to monitor for and record any shifts in the background. Activity was computed as the normalized fluorescence response relative to free 1-AMA and 1-AMA/apoferritin complex values. Concentration-effect relationships were derived by using curve fitting algorithms developed in-house (http://ncgc.nih.gov/pub/openhts/). A four parameter Hill equation was fitted to the concentration-response data by minimizing the residual error between the modeled and observed responses.
% is scaled to controls: 0 for no effect and ±100 for the full control effect.

SMILES | activity change, negative = inhibition | outcome
O=C(O)CCCc1ccc(N(CCCl)CCCl)cc1 | -9.08% (inactive) | 
CCCCC/C=C\C/C=C\C/C=C\C/C=C\CCCC(=O)NCC(=O)O | 36.5% (inactive) | 
CC(C)N(CCC(C(N)=O)(c1ccccc1)c1ccccn1)C(C)C (configuration not stated) |  | inactive
CN1C(=O)CCS(=O)(=O)C1c1ccc(Cl)cc1 (configuration not stated) | -1.23% (inactive) | 
CC(NC(C)(C)C)C(=O)c1cccc(Cl)c1 (configuration not stated) | -14.5% (inactive) | 
O=P1(N(CCCl)CCCl)NCCCO1 (configuration not stated) | -8.38% (inactive) | 
CCC1(c2ccc(N)cc2)CCC(=O)NC1=O (configuration not stated) | -9.43% (inactive) | 
CC(C)(C)NCC(O)c1ccccc1Cl (configuration not stated) | -3.82% (inactive) | 
NCCc1ccc(O)cc1 | -4.94% (inactive) | 
C=C(C)[C@H]1CN[C@H](C(=O)O)[C@H]1CC(=O)O | -3.87% (inactive) | 
O=C(CCCN1CCC2(CC1)C(=O)NCN2c1ccccc1)c1ccc(F)cc1 | -11.5% (inactive) | 
C[C@]12CCC(=O)C=C1CC[C@@H]1[C@@H]2CC[C@]2(C)C(=O)CC[C@@H]12 | -6.75% (inactive) | 
